# JMJD2A Tudor = JMJD2A Tudor domain (human) inhibition; O75164; AlphaScreen JMJD2A-Tudor / H3K4me3 peptide binding; Potency, µM (series often up to 114 µM), for the others: at the top dose activity change, negative = inhibition, actives largely listed as inhibitors; 4.4% of 390,000 active; AID 504339; note: potency is the fitted concentration of half-maximal effect; % is set by controls: 0 for no effect and ±100 for the full control effect; nearly all actives have a fitted effect of over 50% in size
# Target sequence (O75164 whole entry, looked up, the tested form may be a part): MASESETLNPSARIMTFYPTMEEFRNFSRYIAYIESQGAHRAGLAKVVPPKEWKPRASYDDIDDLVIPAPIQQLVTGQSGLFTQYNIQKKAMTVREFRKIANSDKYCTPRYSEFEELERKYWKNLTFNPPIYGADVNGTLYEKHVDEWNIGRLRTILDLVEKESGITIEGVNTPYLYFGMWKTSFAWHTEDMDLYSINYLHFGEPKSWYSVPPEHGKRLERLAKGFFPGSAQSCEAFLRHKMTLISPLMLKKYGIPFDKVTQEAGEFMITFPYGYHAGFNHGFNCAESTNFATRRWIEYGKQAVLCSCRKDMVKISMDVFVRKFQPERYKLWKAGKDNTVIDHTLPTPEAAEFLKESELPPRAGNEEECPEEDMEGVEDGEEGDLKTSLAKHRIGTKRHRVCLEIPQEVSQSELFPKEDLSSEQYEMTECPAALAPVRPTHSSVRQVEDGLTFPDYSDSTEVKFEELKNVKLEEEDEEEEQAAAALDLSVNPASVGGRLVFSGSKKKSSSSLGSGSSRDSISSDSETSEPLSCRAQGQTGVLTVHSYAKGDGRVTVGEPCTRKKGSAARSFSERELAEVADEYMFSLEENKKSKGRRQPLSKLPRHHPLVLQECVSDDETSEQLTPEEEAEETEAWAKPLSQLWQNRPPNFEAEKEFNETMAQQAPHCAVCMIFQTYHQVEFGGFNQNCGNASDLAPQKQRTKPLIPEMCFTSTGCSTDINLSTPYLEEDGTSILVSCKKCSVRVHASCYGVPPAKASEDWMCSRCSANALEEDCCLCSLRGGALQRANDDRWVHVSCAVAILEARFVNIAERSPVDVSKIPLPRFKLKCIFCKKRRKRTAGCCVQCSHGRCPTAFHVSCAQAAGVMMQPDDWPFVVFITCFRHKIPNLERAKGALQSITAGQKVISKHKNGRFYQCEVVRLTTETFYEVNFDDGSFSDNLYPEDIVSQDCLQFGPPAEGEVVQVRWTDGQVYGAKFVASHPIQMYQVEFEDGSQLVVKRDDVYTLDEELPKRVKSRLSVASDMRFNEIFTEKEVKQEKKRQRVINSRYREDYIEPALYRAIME
# BAZ2B block = inhibitors of human BAZ2B bromodomain. AID 504333. 4.4% of 360,000 active. Potency, µM (top dose mostly 114 µM), for inactives: at the highest dose activity change, negative = inhibition, usual class: inhibitors. AlphaScreen BAZ2B-H3K14Ac peptide displacement; note: potency is the fitted concentration of half-maximal effect; % is set by controls: 0 for no effect and ±100 for the full control effect; nearly all actives have a fitted effect of over 60% in size
#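 Protein-peptide AlphaScreen: BAZ2B 50 nM, b-H3K14Ac 50 nM, 1x PBS pH 7.4 + 0.01% Tween-20. Preincubation 30 min RT; cpd 30 min RT (top 110 uM); beads 20 min RT, light-protected.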
# JMJD2E inh = inhibitors of human JMJD2E histone demethylase | B2RXH2 | JMJD2E catalytic domain, FDH-coupled NADH fluorescence (FDH is formaldehyde dehydrogenase) | Potency, µM (highest dose often 57.1 µM), without a hit: at the top dose activity change, negative = inhibition, usual class: inhibitors | 1.6% of 230,000 active; active = well fitted inhibition curve with a large enough effect, not every such curve was filed as active; inconclusive = small, poorly fitted or top-dose-only effect, or another doubt; inactive = no such curve, though single readings can be large or run the other way;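 note: potency is the fitted concentration of half-maximal effect; 0% = wells with enzyme and -100% = buffer wells without enzyme; nearly all actives have a fitted effect of over 50% in size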
# PI5P4K alpha inh = blocks human PI5P4K alpha kinase activity | P48426 | PI5P4Kalpha enzyme, ADP-Glo luminescence, 60 min; hits give low values | max response, % | 1.2% of 330,000 active | AID 652105; active = max response of -50% or lower; inconclusive = between -30% and -50%; inactive = -30% or higher; note: value at the top dose of about 77 µM; % is set by controls: 0 for no effect and ±100 for the full control effect
#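 Single end-point luminescence (ADP-Glo) quantified ADP from PI5P4Kalpha turnover; ATP 5 microM final, 1 h at RT, 0.1% CHAPS and 0.28 mM EGTA in HEPES pH 7.4.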
# HP1b binding inh = HP1-beta chromodomain-methylated histone interaction inhibition; AID 540317; P83916; 0.56% of 390,000 active; AlphaScreen HP1-beta / biotin-H3K9me3 peptide binding; Potency, µM (titrated, usually from 114 µM), for inactives: at the highest dose activity change, negative = inhibition, usual class: inhibitors; note: potency is the fitted concentration of half-maximal effect; nearly all actives have a fitted effect of over 70% in size
#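 AlphaScreen: HP1-beta (50 nM) preformed 30 min with biotin-H3(1-18)K9me3 peptide (50 nM) in PBS pH 7.4, 0.01% Tween-20. Compound added for 30 min at RT, then streptavidin donor/nickel chelate acceptor beads (10 ug/mL) for 30 min.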
# L3MBTL1 inh = inhibitors of human L3MBTL1; Q9Y468; AlphaScreen L3MBTL1–H3K9me1 peptide binding; Potency, µM (doses to about 57.1 µM), for the others: top-dose activity, negative = inhibition, most hits filed as inhibitors; 0.66% of 230,000 active; AID 485360; note: potency is the fitted concentration of half-maximal effect; % is set by controls: 0 for no effect and ±100 for the full control effect; nearly all actives have a fitted effect of over 60% in size
#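 L3MBTL1 (50 nM) pre-complexed 30 min with biotinylated H3(1-15)K9me1 peptide (75 nM), then compounds added for 30 min at room temperature; AlphaScreen streptavidin donor/nickel chelate acceptor beads (10 ug/mL final) read after 30 min dark incubation.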
# The depositor's hits bear a star; ? = inconclusive; · = not tested or not shown; [ ] = another dose, or the depositor's remark. Hits are enriched below; roughly 5.7% of the tested compounds scored in any of these assays. Unless noted, calls come from the whole dose curve; as a rule, active = well fitted inhibition curve with a large enough effect; inconclusive = small, poorly fitted or top-dose-only effect; inactive = no such curve, though single readings can be large or run the other way.
SMILES,JMJD2A Tudor,BAZ2B block,JMJD2E inh,PI5P4K alpha inh,HP1b binding inh,L3MBTL1 inh
O=C1/C(=C\c2ccc(-c3ccccc3Cl)o2)SC(=S)N1CC1CCCO1 (configuration not stated),?,?,15.7%,9.6,?,-7.4%
COc1cccc(CN(C)CC(=O)Nc2cccc(S(=O)(=O)N(C)c3ccccc3)c2)c1OC,-24.1%,·,·,-1.6,15.1%,·
Cc1cc(C)c(OCC(=O)N(Cc2ccc(N(C)C)cc2)Cc2ccco2)c(C)c1,20µM*,8.91µM*,·,·,?,·
COc1ccccc1CNC(=O)CN1C(=O)CSc2ccc(S(=O)(=O)N3CCCCC3)cc21,-25.1%,-6.8%,·,·,13.8%,·
COc1ccc(-c2nc(N)n(C(=O)c3cccs3)n2)cc1,89.1µM*,-9.5%,?,0.2,11.6%,·
O=C(COC(=O)c1ccc(NS(=O)(=O)c2cccs2)cc1)NCc1ccco1,-29.4%[11.4 µM],31.6µM*,-11.8%,-71.5*,-21.3%,·
COc1ccccc1C(=O)NNC(=S)NC(=O)c1sc2ccccc2c1Cl,-31.8%,10.2%,4.1%,?,-23.8%,12.0%
C=CCn1c(CCSCc2ccccc2)n[nH]c1=S,15.8µM*,-10.2%,-3.2%,0.2,15.6%,-6.9%
CC1=NN(C(N)=S)C(=O)C1N=Nc1cccc(C)c1 (configuration not stated),-24.6%,2.2%,7.1%,-1.8,20.1%,·
O=C1[C@@H]2Cc3c([nH]c4ccccc34)C(c3cccc([N+](=O)[O-])c3)N2C(=O)CN1C1CCN(Cc2ccccc2)CC1 (some centres not stated),·,25.1µM*,·,·,·,·
COc1cccc(OC)c1C(=O)Nc1cccc(-c2cn3ccsc3n2)c1,-23.4%,-26.5%,·,·,13.5%[57 µM],·
CNc1cc2c(cc1S(=O)(=O)Nc1ccc(C)c(C)c1)CCC(=O)N2,-17.0%,·,·,·,·,·
O=C(c1ccc2c(=O)n3c(nc2c1)CCCCC3)N1CCc2ccccc21,-15.3%,-11.5%,5.6%,7.3,29.1%,·
CCOc1ccc(CC(=O)NC2CC(C)(C)N(C)C(C)(C)C2)cc1OCC,0.0%,16.3%,·,1.1,42.5%,4.9%
O=C1C=CC(=O)N1c1cccc2cccnc12,-35.9%,·,·,-62.3*,-14.1%,·
O=C1CCN(Cc2ccccc2)C=C1c1ccc(Cl)cc1,-32.9%,·,·,-7.0,20.4%,-5.5%
CCCCN1C(=O)Cc2c1nc(N)c1c(N)nc(N(CCC)CCC)c(C#N)c21,-26.4%,-33.9%,?,?,?,-9.3%
COc1ccc(NC2c3ccccc3C(=O)N2Cc2ccc3c(c2)OCO3)cc1 (configuration not stated),39.8µM*,50.1µM*,0.4%,-1.8,?,·
COc1cc(OC)cc(C(=O)Nc2cccc(N3CCCC3)c2)c1,50.1µM*,-38.3%,4.2%,·,-17.2%,-26.7%
COc1ccc(C2=Nn3c(nnc3-c3ccccc3OC)SC2)cc1,-12.3%,·,·,·,·,·
COc1ccc(C)cc1NCc1ccc([N+](=O)[O-])cc1,50.1µM*,39.8µM*,·,7.1,?,-8.1%[2.29 µM]
CCN(CC)c1ccc(CNc2ccc3c(c2)ncn3CC)cc1,20µM*,15.8µM*,·,7.2,35.5µM*,·
Cc1ccc2nc(N(CCCN(C)C)C(=O)c3cc(-c4cccs4)nc4ccccc34)sc2c1,14.1µM*,25.1µM*,·,-1.3,?,·
CC(=O)c1ccc(N2CCN(S(=O)(=O)c3ccc4c(c3)CC(=O)N4)CC2)cc1,-29.1%[229 µM],1.3%,·,-14.0,43.5%,·
CCOC(=O)c1[nH]c2cc(OC)c(OC)cc2c1NC(=O)CN1CCN(c2ccc(OC)cc2)C(C)C1 (configuration not stated),·,44.7µM*,?,·,·,·
SMILES,JMJD2A Tudor,BAZ2B block,JMJD2E inh,PI5P4K alpha inh,HP1b binding inh,L3MBTL1 inh
COCCNC(=O)C1CCN(Cc2cccc(OCc3ccccc3)c2)CC1,0.794µM*,?,·,3.6,?,-0.5%[2.29 µM]
CN(C)S(=O)(=O)c1cc(NC(=O)COC(=O)/C=C/c2ccco2)ccc1Cl,56.2µM*,?,-13.0%,-71.5*,?,·
CCc1nc2c(OCCc3cccc(OC)c3)cccn2c1N(C)C(=O)c1cccs1,·,·,·,-4.1,·,·
CCOC(=O)c1cc(C#N)c(SCC(=O)c2cc(C#N)c(SC)nc2C)nc1C,-15.1%,9.0%,-3.4%,·,22.2%,-2.2%
CCCCNCCOCCOc1ccc(C)cc1[N+](=O)[O-],2.82µM*,?,-29.3%,·,?,2.1%
O=C(O)COc1ccc(OCCNC[C@@H](O)COc2ccccc2)cc1,·,·,0.8%,·,·,·
CCOC(=O)c1cccc(NC(=O)C(CC(C)C)N2Cc3ccccc3C2=O)c1 (configuration not stated),-23.1%,-15.2%,·,·,9.3%,·
Cc1c(NC(=O)c2ccc(-c3cccc([N+](=O)[O-])c3)o2)cccc1-c1nc2cc(Cl)ccc2o1,-19.6%,-15.5%,·,·,32.0%,·
CCOc1cc(/C=C2\C(=N)N3N=C(S(C)(=O)=O)SC3=NC2=O)ccc1OCCOc1cccc(OC)c1,79.4µM*,70.8µM*,·,-79.7*,?,·
Cc1c(C(=O)O)sc2nc(CSc3ncc(C(F)(F)F)cc3Cl)[nH]c(=O)c12,50.1µM*,50.1µM*,6.6%,?,?,?
Cc1c(NS(=O)(=O)c2cc(C(=O)NCc3cccc(Cl)c3)ccc2Cl)c(=O)n(-c2ccccc2)n1C,-22.8%,·,·,5.2,24.4%,·
COc1cccc(C2c3c(ncn(-c4cccc(C#N)c4)c3=N)Oc3ccc4ccccc4c32)c1 (configuration not stated),79.4µM*,·,·,·,·,·
COc1ccc(C(=O)NC(=S)N(Cc2ccccc2)Cc2ccccc2)cc1,56.2µM*,8.91µM*,0.2%,-0.8,?,?
Cc1ccc(OCC(=O)N(Cc2ccc(C)o2)C2CCS(=O)(=O)C2)cc1 (configuration not stated),?,-13.1%[57.1 µM],·,-6.1,6.9%,·
C/C(CC(=O)NC(C)(C)C)=N\NC(=O)c1ccccc1N,39.8µM*,-20.3%,?,8.5,4.2%,·
OC(CNc1ccccc1)COc1ccc(OCC(O)CNc2ccccc2)cc1 (configuration not stated),50.1µM*,50.1µM*,-3.2%,15.2,-38.4%,-13.0%
CCOC(=O)C1CCCCN1Cc1ccccc1C(F)(F)F (configuration not stated),4.47µM*,7.3%,?,·,?,0.8%
COc1cccc(/C=N/N2CCN(c3ccncc3S(=O)(=O)N3CCCCC3)CC2)c1,?,39.8µM*,-10.0%,0.1,?,-20.4%
CC(=O)c1ccc(NC(=O)CN2C(=O)CCc3ccccc32)cc1,-21.1%,-14.1%,·,·,30.9%,·
Cc1ccc(NC(=O)Cc2nn(C)c(=O)c3ccccc23)cc1F,35.5µM*,-0.7%,3.3%,?,-5.8%,-6.0%
